Assay outcomes (PubChem)
RE007 growth inh – less growth of the S. pombe RE007 Vpr strain | Potency, µM (doses to about 92.2 µM), hits mostly inhibitors | AID 651644 | S. pombe RE007 Vpr strain, BacTiter-Glo ATP luminescence, 24 h | actives 0.21% (n = 360,000); active = well fitted falling curve with a large enough effect; inconclusive = small, poorly fitted or top-dose-only effect; inactive = no such curve, though single readings can be large or run the other way; also: nearly all actives have a fitted effect of over 50% in size
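Fission yeast RE007 carrying one integrated HIV-1 vpr copy, seeded at OD 0.01 in PMG+AL medium with 23 nL pinned compound. Grown 24 h at 30 degrees; viability read by BacTiter-Glo luminescence after 5 min.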
Marburg entry inh – Marburg virus entry inhibition; actives 1.8% (n = 300,000); Marburg virus pseudotyped entry inhibition, cell reporter; Potency, µM (top dose mostly 37.8 µM), actives largely listed as inhibitors; calls by dose curve; tested in HEK293 cells
Sm TGR inh – blocks Schistosoma mansoni thioredoxin glutathione reductase; Potency, µM (titrated, usually from 114 µM), actives largely listed as inhibitors; purified TGR, DTNB reduction, TNB absorbance 405 nm; Q962Y6; actives 3% (n = 360,000); AID 485364; also: nearly all actives have a fitted effect of over 60% in size
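First, TGR (20 nM dispensed) and NADPH were mixed with compound. Second, a 15 min room-temperature incubation followed. Third, further NADPH and then DTNB were added to start the reaction. Finally, TNB absorbance was monitored kinetically.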
FMDV antiviral – antivirals against foot and mouth disease virus. FMDV antiviral cell-based qHTS. Potency, µM (doses to about 57.9 µM), usual class: inhibitors. actives 1.2% (n = 410,000); calls by dose curve; tested in HEK293T cells; also: read-out not given here; nearly all actives have a fitted effect of over 45% in size
Lassa entry inh – Lassa virus entry inhibition. Lassa virus pseudotype entry inhibition, cell reporter. actives 1.2% (n = 300,000). AID 540256. Potency, µM (series often up to 37.9 µM), usual class: inhibitors; calls by dose curve; tested in HEK293 cells; also: nearly all actives have a fitted effect of over 50% in size
HCV inhibitor – HCV inhibition; actives 3.4% (n = 340,000); Huh7.5.1 HCVcc-Cre infection, luciferase reporter, 44 h; Potency, µM (series often up to 41.8 µM), most hits filed as inhibitors
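Compounds are dispensed onto cells plated 4 h earlier at 1,000 per well, with HCVcc-Cre virus (about 0.5 moi) added next. Following 44 h of culture, luminescent signal is measured for 15 sec after 15 min with substrate at room temperature.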
Numbers stand for hits. In the library only some 7.2% were active in any assay of this set; here they are far more common. Unless noted, calls follow the shape of the dose curve; as a rule, active = well fitted curve in the direction sought with a large enough effect; inconclusive = small, poorly fitted or top-dose-only effect, or another doubt; inactive = no such curve, though single readings can be large; an effect the other way counts as inactive or inconclusive.

For COc1cccc(C=NNC(=O)c2ccncc2)c1O the results were RE007 growth inh inactive, Marburg entry inh inconclusive, FMDV antiviral inactive, Lassa entry inh inconclusive and HCV inhibitor inconclusive.
For Cc1cc(C)c2nc(N(CCCN(C)C)C(=O)c3ccc(S(=O)(=O)N4CCCCCC4)cc3)sc2c1 the results were RE007 growth inh inactive, Marburg entry inh inconclusive, Sm TGR inh inactive, FMDV antiviral inactive, Lassa entry inh inconclusive and HCV inhibitor 11µM.
For CCOc1ccc(-c2cn3c(n2)sc2cc(C(=O)NCCCN4CCCCC4)ccc23)cc1 the results were Sm TGR inh inactive, FMDV antiviral inactive and Lassa entry inh inactive.
For CCN(CC)c1ccc(/C=N/NC(=O)c2nnn(-c3nonc3N)c2C(C)C)c(O)c1 the results were RE007 growth inh inactive, Marburg entry inh 2.51µM, Sm TGR inh inactive, FMDV antiviral inactive, Lassa entry inh inconclusive and HCV inhibitor 1.12µM.
CN=C(NC#N)NCCSCC1N=CN=C1C (stereo unspecified) was read as Marburg entry inh inactive.
For COc1ccc(NC(=O)COc2ccccc2C(=O)NCC(c2ccccc2)N(C)C)cc1Cl (stereo unspecified) the results were RE007 growth inh inactive, Marburg entry inh inconclusive, Sm TGR inh inactive, FMDV antiviral inactive, Lassa entry inh 11µM and HCV inhibitor inconclusive.
`O=C1Nc2ccccc2S/C1=C/c1cccs1` gave RE007 growth inh inactive, Marburg entry inh inactive, Sm TGR inh inactive, FMDV antiviral inactive, Lassa entry inh inactive and HCV inhibitor 6.3µM.
For CC(C)(C)CC(C)(C)NCC(O)COc1ccc2c(c1)CCC2 (stereo unspecified) the results were RE007 growth inh inactive, Marburg entry inh 7.08µM, FMDV antiviral inconclusive, Lassa entry inh inconclusive and HCV inhibitor inconclusive.
Screening Clc1ccc2[nH]c3c(c2c1)CCc1cn[nH]c1-3 returned RE007 growth inh 35µM, Marburg entry inh inactive, Sm TGR inh inactive, FMDV antiviral inactive, Lassa entry inh inactive and HCV inhibitor inconclusive.
For Cc1ccc(Cn2c(C(=O)NCc3ccccc3Cl)cc3sccc32)cc1 the results were Marburg entry inh inactive, Sm TGR inh inactive, FMDV antiviral inactive and Lassa entry inh inactive.
Screening Nc1nc(N)c(N=Nc2ccc(SCC(=O)O)cc2)c(=O)[nH]1 returned Sm TGR inh inactive, FMDV antiviral inactive and HCV inhibitor inactive.
For c1ccc(CSc2nnc(NC3CCCCC3)s2)cc1 the results were RE007 growth inh inactive and FMDV antiviral inactive.
`Cc1cc2n(n1)SC(Nc1ccc(F)c(Cl)c1)N2` (stereo unspecified) gave RE007 growth inh inactive, Marburg entry inh inactive, Sm TGR inh 8.9µM, FMDV antiviral inactive, Lassa entry inh inactive and HCV inhibitor inactive.
COCC(=O)Nc1cc(C(=O)N2CCc3c([nH]c4ccccc34)C2)cc2nc(-c3ccccc3)n(C)c12 was read as FMDV antiviral inactive.
`Cc1cccc(CN2C(=O)c3ccccc3S(=O)(=O)c3ccc(C(=O)OCC4CCCO4)cc32)c1` (stereo unspecified) gave Sm TGR inh inactive, FMDV antiviral inactive and Lassa entry inh inactive.
For Cc1ccc(Cn2ccnc2SCC(=O)NCc2ccc(F)cc2)cc1 the results were Sm TGR inh inactive, FMDV antiviral inactive and Lassa entry inh inactive.
Screening COc1ccc(/C=C/C(=O)NC(=S)Nc2ccc(S(=O)(=O)Nc3ccc(OC)nn3)cc2)cc1 returned RE007 growth inh inactive, Marburg entry inh inconclusive, Sm TGR inh inactive, FMDV antiviral inactive, Lassa entry inh inactive and HCV inhibitor inactive.
Screening O=C(NCCc1nnc2n1CCN(Cc1ccccn1)CC2)c1ccc(F)cc1 returned FMDV antiviral inactive.
`CCN1CCN(CC(=O)Nc2sc3c(c2C#N)CCC(C)C3)CC1` (stereo unspecified) gave RE007 growth inh inactive, Marburg entry inh inconclusive, Sm TGR inh inconclusive, FMDV antiviral inactive, Lassa entry inh inactive and HCV inhibitor 35.5µM.
`CN1C(=O)/C(=C/c2cccc(Cl)c2)Sc2ccc(C(=O)NCc3cccnc3)cc21` gave RE007 growth inh inactive, Sm TGR inh inactive, FMDV antiviral inactive and HCV inhibitor 10µM.
For COc1cc(NC(=O)c2cc(OC)c(OC)c(OC)c2)c(OC)cc1NC(=O)CN1CCCCC1 the results were RE007 growth inh inactive, Marburg entry inh inconclusive, Sm TGR inh inactive, FMDV antiviral inactive, Lassa entry inh inactive and HCV inhibitor 2.51µM.
For Cc1cc(C)c2sc(N(CCCN(C)C)C(=O)c3ccc(S(=O)(=O)N(C)C4CCCCC4)cc3)nc2c1 the results were RE007 growth inh inactive, Marburg entry inh inconclusive, Sm TGR inh inactive, FMDV antiviral inconclusive, Lassa entry inh inconclusive and HCV inhibitor 10µM.
For CC(C)CCC(CCNCc1ccccn1)c1ccc2c(c1)OCO2 (stereo unspecified) the results were RE007 growth inh inactive, Sm TGR inh inactive, FMDV antiviral inactive and HCV inhibitor inactive.
`CCN1CCCC1CNC(=O)C1=C(OC)CC(N(C)C)=C(NC(C)=O)C1` (stereo unspecified) gave Marburg entry inh inactive.
For COc1ccc(NS(=O)(=O)c2ccc(NC(=S)NC(=O)c3ccc(F)cc3)cc2)nn1 the results were RE007 growth inh inactive, Marburg entry inh inconclusive, Sm TGR inh 45µM, FMDV antiviral inactive, Lassa entry inh inconclusive and HCV inhibitor inactive.
C=CCc1ccc(OCCCOc2ccc(C)c(C)c2)c(OC)c1 was read as RE007 growth inh inactive, Marburg entry inh inconclusive, Sm TGR inh inactive, FMDV antiviral inactive, Lassa entry inh inactive and HCV inhibitor inactive.
For C=C(C)CNC(=O)c1ccc2nc(Cc3ccc(OC)cc3)oc2c1 the results were RE007 growth inh inactive, Marburg entry inh inactive, Sm TGR inh inactive, FMDV antiviral inactive, Lassa entry inh 6.3µM and HCV inhibitor inactive.
`Nc1ncnc2occ(-c3ccc(NC(=O)Nc4cc(C(F)(F)F)cc(C(F)(F)F)c4)cc3)c12` gave Lassa entry inh 19.9µM.
Screening CCCc1nc2sc3ccccc3c(=O)c2c(=O)n1Cc1ccc(OC)cc1 returned RE007 growth inh inactive, Marburg entry inh inactive, Sm TGR inh inactive, FMDV antiviral inconclusive, Lassa entry inh inactive and HCV inhibitor inconclusive.
`COc1ccc(N2CCN(C(=O)C3CCCN(S(=O)(=O)c4ccc(C)cc4)C3)CC2)cc1` (stereo unspecified) gave RE007 growth inh inactive, Marburg entry inh inactive, Sm TGR inh inactive, FMDV antiviral inconclusive and HCV inhibitor 2.51µM.
